Test results: PubChem BioAssay (NCI)
Where “and” joins values, the source holds several entries; their conditions need not be identical. Equal entries are not always repeated. The panel holds about 79,000 compounds, 15% with a hit somewhere; the sample as a whole holds those more often. Some structures have more than one record in an assay (separate samples or runs), and their calls can disagree. Calls of active or inactive are those of the source. No stated cut-off is given here; in the data, active means growth inhibition above about 70%; inactive means the rest.

Legend:
[1] = NCI Yeast Anticancer Drug Screen. Data for the rad52 strain (AID 147);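 further: 0% = growth of vehicle-treated control cultures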; conditions: S. cerevisiae rad52 mutant growth inhibition, stronger effect = higher value
In short: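 DNA repair-defective yeast; compound exposure; growth scored against vehicle controls.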

[2] = NCI Yeast Anticancer Drug Screen. Data for the rad50EPP+ strain (AID 151);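 further: 0% = growth of vehicle-treated control cultures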; conditions: S. cerevisiae rad50 mutant strain, stronger effect = higher value
In short: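 rad50EPP+ yeast treated with test compounds. Readout: growth vs vehicle control.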

[3] = NCI Yeast Anticancer Drug Screen. Data for the mgt1 strain (AID 153); conditions: S. cerevisiae mgt1 mutant growth inhibition, stronger effect = higher value
In short: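 Growth inhibition relative to vehicle controls was scored for the mgt1 yeast strain after compound exposure.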

[4] = NCI Yeast Anticancer Drug Screen. Data for the rad50 strain (AID 155);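 further: 0% = growth of vehicle-only cultures of the same strain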; conditions: S. cerevisiae rad50 strain growth inhibition, stronger effect = higher value
In short: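 A DNA repair-deficient yeast mutant serves as the test organism; compound-induced growth inhibition is calculated against vehicle-treated cells.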

[5] = NCI Yeast Anticancer Drug Screen. Data for the mec2-1 strain (AID 157); conditions: S. cerevisiae mec2-1 strain, stronger effect = higher value
In short: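 Growth inhibition is read against vehicle-treated controls after compound exposure of the mec2-1 yeast strain, which is defective in DNA damage repair or cell cycle control.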

[6] = NCI Yeast Anticancer Drug Screen. Data for the rad14 strain (AID 159);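 further: 0% = growth of vehicle-treated control cultures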; conditions: S. cerevisiae rad14 strain growth inhibition, stronger effect = higher value
In short: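 Vehicle-treated cultures served as the baseline for growth inhibition of a DNA repair-mutant yeast strain exposed to each compound.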

[7] = NCI Yeast Anticancer Drug Screen. Data for the sgs1 mgt1 strain (AID 161);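 further: 0% = growth of cultures given vehicle only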; conditions: S. cerevisiae sgs1 mgt1 strain, stronger effect = higher value
In short: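 Compounds are added to genetically altered yeast, and growth is compared with cultures given vehicle alone to give percent inhibition.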

[8] = NCI Yeast Anticancer Drug Screen. Data for the CLN2oe strain (AID 163);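 further: 0% = growth of vehicle-only control cultures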; conditions: S. cerevisiae CLN2oe strain, stronger effect = higher value
In short: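 Compound-treated yeast; growth vs vehicle ctrl = % inhibition. Genetically altered strain (cell-cycle control).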

[9] = NCI Yeast Anticancer Drug Screen. Data for the cln2 rad14 strain (AID 165);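 further: 0% = growth equal to vehicle treated cultures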; conditions: S. cerevisiae cln2 rad14 strain, stronger effect = higher value
In short: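 Growth inhibition, relative to vehicle-treated controls, is the read-out. The test organism is a yeast strain with defined genetic alterations, cln2 rad14.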

[10] = NCI Yeast Anticancer Drug Screen. Data for the bub3 strain (AID 167); conditions: S. cerevisiae bub3 mutant strain, stronger effect = higher value
In short: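 Inhibition values come from growth of compound-treated mutant yeast normalised to vehicle-treated controls.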

[11] = NCI Yeast Anticancer Drug Screen. Data for the wt2 strain (AID 169);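 further: 0% = growth of vehicle-treated yeast cultures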; conditions: S. cerevisiae wt2 strain growth inhibition, stronger effect = higher value
In short: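 Compound exposure of yeast; growth compared with vehicle controls; inhibition reported.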

[12] = NCI Yeast Anticancer Drug Screen. Data for the mlh1 strain (AID 171);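 further: 0% = growth of vehicle-treated control cultures of the same strain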; conditions: S. cerevisiae mlh1 strain growth inhibition, stronger effect = higher value
In short: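 Compounds are applied to a genetically altered yeast strain, and its growth is compared with that of vehicle-treated cultures to give percent inhibition.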

[13] = NCI Yeast Anticancer Drug Screen. Data for the sgs1 strain (AID 173);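 further: 0% = growth of vehicle-only control cultures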; conditions: S. cerevisiae sgs1 mutant, stronger effect = higher value
In short: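 Compounds applied to genetically altered yeast; growth compared with vehicle-treated cultures to give % inhibition.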

[14] = NCI Yeast Anticancer Drug Screen. Data for the mlh1 rad18 strain (AID 175); conditions: S. cerevisiae mlh1 rad18 strain growth inhibition, stronger effect = higher value
In short: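 Cells of a genetically altered yeast strain, deficient in DNA damage repair, were treated with compound. Their growth was then compared with that of vehicle-treated cultures to give inhibition.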

[15] = NCI Yeast Anticancer Drug Screen. Data for the rad18 strain (AID 177); conditions: S. cerevisiae rad18 mutant growth inhibition, stronger effect = higher value
In short: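 Compounds are applied to a repair-deficient yeast strain, and growth is compared with that of vehicle-treated cultures to give percent inhibition.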

[16] = NCI Yeast Anticancer Drug Screen. Data for the wt1 strain (AID 149);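 further: 0% = growth of vehicle-treated wt1 cultures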; conditions: S. cerevisiae wt1 strain (SPY 50644) growth inhibition, stronger effect = higher value
In short: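 Vehicle-normalised growth inhibition; strain wt1; compound exposure.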

[17] = at 5.0 µM (retest, dose inferred, filed as 0.5)
[18] = at 50.0 µM (retest, dose inferred, filed as 5.0)

O=C(NNc1ccccc1)C(O)C(O)C(O)C(O)C(O)CO (stereo unspecified)
growth inhibition ([1]; at 1.2 µM): 3% (inactive)
growth inhibition ([1]; at 3.7 µM): 11% (inactive)
growth inhibition ([1]; at 11.0 µM): 29% (inactive)
growth inhibition ([1]; at 33.0 µM): 53% (inactive)
growth inhibition ([1]; at 100.0 µM): 93% (active)
growth inhibition ([2]; at 1.2 µM): 9% (inactive)
growth inhibition ([2]; at 3.7 µM): 29% (inactive)
growth inhibition ([2]; at 11.0 µM): 43% (inactive)
growth inhibition ([2]; at 33.0 µM): 64% (inactive)
growth inhibition ([2]; at 100.0 µM): 86% (active)
growth inhibition ([3]; at 1.2 µM): 6% (inactive)
growth inhibition ([3]; at 3.7 µM): 12% (inactive)
growth inhibition ([3]; at 11.0 µM): 23% (inactive)
growth inhibition ([3]; at 33.0 µM): 50% (inactive)
growth inhibition ([3]; at 100.0 µM): 88% (active)
growth inhibition ([4]; at 1.2 µM): 5% (inactive)
growth inhibition ([4]; at 3.7 µM): 7% (inactive)
growth inhibition [4, 17]: 24% (inactive) and 10% (inactive)
growth inhibition ([4]; at 11.0 µM): 21% (inactive)
growth inhibition ([4]; at 33.0 µM): 40% (inactive)
growth inhibition [4, 18]: 48% (inactive) and 56% (inactive) and 87% (active)
growth inhibition ([4]; at 50.0 µM): 91.7% (active) and 24.9% (inactive) and 57.1% (inactive)
growth inhibition ([4]; at 100.0 µM): 84% (active)
growth inhibition ([5]; at 1.2 µM): -2% (inactive)
growth inhibition ([5]; at 3.7 µM): 2% (inactive)
growth inhibition [5, 17]: -5% (inactive) and 6% (inactive) and 1% (inactive)
growth inhibition ([5]; at 11.0 µM): 31% (inactive)
growth inhibition ([5]; at 33.0 µM): 52% (inactive)
growth inhibition [5, 18]: 39% (inactive) and 48% (inactive) and 87% (active)
growth inhibition ([5]; at 50.0 µM): 51.7% (inactive) and 26.8% (inactive) and 80.2% (active)
growth inhibition ([5]; at 100.0 µM): 82% (active)
growth inhibition ([6]; at 1.2 µM): 0% (inactive)
growth inhibition ([6]; at 3.7 µM): -1% (inactive)
growth inhibition ([6]; at 11.0 µM): 8% (inactive)
growth inhibition ([6]; at 33.0 µM): 20% (inactive)
growth inhibition ([6]; at 100.0 µM): 59% (inactive)
growth inhibition [7, 17]: -10% (inactive) and 9% (inactive) and 13% (inactive)
growth inhibition [7, 18]: 35% (inactive) and 52% (inactive) and 71% (active)
growth inhibition ([7]; at 50.0 µM): 78.5% (active) and 54.9% (inactive) and 60.7% (inactive)
growth inhibition ([8]; at 1.2 µM): -2% (inactive)
growth inhibition ([8]; at 3.7 µM): 3% (inactive)
growth inhibition ([8]; at 11.0 µM): 22% (inactive)
growth inhibition ([8]; at 33.0 µM): 52% (inactive)
growth inhibition ([8]; at 100.0 µM): 76% (active)
growth inhibition [9, 17]: 4% (inactive) and 3% (inactive)
growth inhibition [9, 18]: 54% (inactive) and 48% (inactive) and 81% (active)
growth inhibition ([9]; at 50.0 µM): 54.4% (inactive) and 55.3% (inactive) and 78.8% (active)
growth inhibition ([10]; at 1.2 µM): -3% (inactive)
growth inhibition ([10]; at 3.7 µM): 0% (inactive)
growth inhibition [10, 17]: -1% (inactive) and 10% (inactive) and 14% (inactive)
growth inhibition ([10]; at 11.0 µM): 33% (inactive)
growth inhibition ([10]; at 33.0 µM): 75% (active)
growth inhibition [10, 18]: 38% (inactive) and 79% (active) and 90% (active)
growth inhibition ([10]; at 50.0 µM): 96.8% (active) and 45.6% (inactive) and 87.4% (active)
growth inhibition ([10]; at 100.0 µM): 92% (active)
growth inhibition ([11]; at 1.2 µM): 2% (inactive)
growth inhibition ([11]; at 3.7 µM): 12% (inactive)
growth inhibition ([11]; at 11.0 µM): 28% (inactive)
growth inhibition ([11]; at 33.0 µM): 39% (inactive)
growth inhibition ([11]; at 100.0 µM): 80% (active)
growth inhibition ([12]; at 1.2 µM): 4% (inactive)
growth inhibition ([12]; at 3.7 µM): 2% (inactive)
growth inhibition ([12]; at 11.0 µM): 22% (inactive)
growth inhibition ([12]; at 33.0 µM): 44% (inactive)
growth inhibition ([12]; at 100.0 µM): 91% (active)
growth inhibition ([13]; at 1.2 µM): 2% (inactive)
growth inhibition ([13]; at 3.7 µM): 10% (inactive)
growth inhibition ([13]; at 11.0 µM): 37% (inactive)
growth inhibition ([13]; at 33.0 µM): 67% (inactive)
growth inhibition ([13]; at 100.0 µM): 94% (active)
growth inhibition [14, 17]: 23% (inactive) and 28% (inactive) and 26% (inactive)
growth inhibition [14, 18]: 85% (active) and 87% (active) and 93% (active)
growth inhibition ([14]; at 50.0 µM): 86.9% (active) and 85.9% (active) and 95.2% (active)
growth inhibition ([15]; at 1.2 µM): 5% (inactive)
growth inhibition ([15]; at 3.7 µM): 13% (inactive)
growth inhibition ([15]; at 11.0 µM): 39% (inactive)
growth inhibition ([15]; at 33.0 µM): 67% (inactive)
growth inhibition ([15]; at 100.0 µM): 92% (active)

Oc1ccc(O)c(Cc2ccccc2)c1
growth inhibition ([1]; at 1.2 µM): 21% (inactive)
growth inhibition ([1]; at 3.7 µM): 48% (inactive)
growth inhibition ([1]; at 11.0 µM): 89% (active)
growth inhibition ([1]; at 33.0 µM): 97% (active)
growth inhibition ([1]; at 100.0 µM): 99% (active)
growth inhibition ([16]; at 1.2 µM): 6% (inactive)
growth inhibition ([16]; at 3.7 µM): 14% (inactive)
growth inhibition ([16]; at 11.0 µM): 29% (inactive)
growth inhibition ([16]; at 33.0 µM): 50% (inactive)
growth inhibition ([16]; at 100.0 µM): 93% (active)
growth inhibition ([2]; at 1.2 µM): 56% (inactive)
growth inhibition ([2]; at 3.7 µM): 88% (active)
growth inhibition ([2]; at 11.0 µM): 95% (active)
growth inhibition ([2]; at 33.0 µM): 98% (active)
growth inhibition ([2]; at 100.0 µM): 99% (active)
growth inhibition ([4]; at 1.2 µM): 37% (inactive)
growth inhibition ([4]; at 3.7 µM): 87% (active)
growth inhibition [4, 17]: 77% (active)
growth inhibition ([4]; at 11.0 µM): 97% (active)
growth inhibition ([4]; at 33.0 µM): 99% (active)
growth inhibition [4, 18]: 97% (active)
growth inhibition ([4]; at 50.0 µM): 79.3% (active)
growth inhibition ([4]; at 100.0 µM): 99% (active)
growth inhibition ([5]; at 1.2 µM): 6% (inactive)
growth inhibition ([5]; at 3.7 µM): 30% (inactive)
growth inhibition [5, 17]: -9% (inactive)
growth inhibition ([5]; at 11.0 µM): 75% (active)
growth inhibition ([5]; at 33.0 µM): 100% (active)
growth inhibition [5, 18]: 68% (inactive)
growth inhibition ([5]; at 50.0 µM): 84.3% (active)
growth inhibition ([5]; at 100.0 µM): 100% (active)
growth inhibition ([6]; at 1.2 µM): 17% (inactive)
growth inhibition ([6]; at 3.7 µM): 34% (inactive)
growth inhibition ([6]; at 11.0 µM): 73% (active)
growth inhibition ([6]; at 33.0 µM): 98% (active)
growth inhibition ([6]; at 100.0 µM): 99% (active)
growth inhibition [7, 17]: -20% (inactive)
growth inhibition [7, 18]: 68% (inactive)
growth inhibition ([7]; at 50.0 µM): 92.5% (active)
growth inhibition ([8]; at 1.2 µM): 3% (inactive)
growth inhibition ([8]; at 3.7 µM): 28% (inactive)
growth inhibition ([8]; at 11.0 µM): 40% (inactive)
growth inhibition ([8]; at 33.0 µM): 72% (active)
growth inhibition ([8]; at 100.0 µM): 98% (active)
growth inhibition [9, 17]: -25% (inactive)
growth inhibition [9, 18]: 47% (inactive)
growth inhibition ([9]; at 50.0 µM): 97.4% (active)
growth inhibition ([10]; at 1.2 µM): 8% (inactive)
growth inhibition ([10]; at 3.7 µM): 25% (inactive)
growth inhibition [10, 17]: -26% (inactive)
growth inhibition ([10]; at 11.0 µM): 63% (inactive)
growth inhibition ([10]; at 33.0 µM): 97% (active)
growth inhibition [10, 18]: 88% (active)
growth inhibition ([10]; at 50.0 µM): 98.3% (active)
growth inhibition ([10]; at 100.0 µM): 99% (active)
growth inhibition ([11]; at 1.2 µM): -2% (inactive)
growth inhibition ([11]; at 3.7 µM): 1% (inactive)
growth inhibition ([11]; at 11.0 µM): 23% (inactive)
growth inhibition ([11]; at 33.0 µM): 58% (inactive)
growth inhibition ([11]; at 100.0 µM): 87% (active)
growth inhibition ([13]; at 1.2 µM): 16% (inactive)
growth inhibition ([13]; at 3.7 µM): 45% (inactive)
growth inhibition ([13]; at 11.0 µM): 94% (active)
growth inhibition ([13]; at 33.0 µM): 99% (active)
growth inhibition ([13]; at 100.0 µM): 99% (active)
growth inhibition [14, 17]: 36% (inactive)
growth inhibition [14, 18]: 95% (active)
growth inhibition ([14]; at 50.0 µM): 98% (active)
growth inhibition ([15]; at 1.2 µM): 27% (inactive)
growth inhibition ([15]; at 3.7 µM): 52% (inactive)
growth inhibition ([15]; at 11.0 µM): 87% (active)
growth inhibition ([15]; at 33.0 µM): 97% (active)
growth inhibition ([15]; at 100.0 µM): 99% (active)
